Pf Dd2 inh – blocks in vitro growth of P. falciparum Dd2 | 4.3% of 120,000 active | P. falciparum Dd2 growth, SYBR Green, 72 h | Potency, µM (highest dose often 28.9 µM), for the others: at the top dose activity, negative = inhibition, most hits filed as inhibitors; active = well fitted inhibition curve with a large enough effect;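 note: plate controls were DMSO vehicle for no effect and reference drug for full effect; nearly all actives have a fitted effect of over 65% in size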
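Readout: SYBR Green fluorescence, 485 nm excitation, 535 nm emission, after ~16 h lysis at 37C. Before that, Dd2-infected red cells (2.5% hematocrit) grew 72 h with compound, 29 uM top final concentration.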
* hit, by the source's call; i = inactive; [ ] = dose if it differs, or a comment. This is one part of a sample in which hits are shown more often than they occur. Potency is the fitted concentration of half-maximal effect.

SMILES | Pf Dd2 inh
Cn1cc(-c2cnc3[nH]cc(CC(=O)Nc4ccc(N5CCOCC5)cc4)c3c2)cn1 | 45%[44.1 µM]
CC1=C[C@@H](CNC(=O)c2cnccn2)[C@H](C(C)C)C[C@H]1Cc1nc2ccccc2[nH]1 | i
O=C(CCC1CCCC1)N1CCN(C(=O)N2CC3CC(C2)[C@H]2CCCC(=O)N2C3)CC1 (some centres not stated) | i
CC(=O)Nc1ccc(C2(C(=O)N3CCCCCC3)CCC2)cc1 | -21%
CCOc1cc(=O)n2c(c1C(=O)N(CC)Cc1ccncc1)CCCCC2 | 32%
Cc1ccc(N2C(=O)c3n[nH]c(C)c3C2c2ccccc2Cl)cc1 (configuration not stated) | 6%
O=C1N(CCCCOc2ccccc2)c2ccccc2NC12CCNCC2 | 7.9µM*
COCCn1cnc2ccc(-c3ccc(F)cc3OC)nc2c1=O | i
CN(Cc1ccc(F)cc1)S(C)(=O)=O | 7%[44.1 µM]
Cc1cnn(C2(C(=O)O)CCN(C(=O)c3cnn4cccnc34)CC2)c1 | -11%
CC(=O)N1CC2(Cc3ccccc31)CN([S+](=O)([O-])c1ccc(C)cc1)C2 | -17%
CC(=O)Nc1cccc(NC(=O)Cc2csc(COc3cccc(C)c3)n2)c1 | -1%
C#C[C@H]1CN2CC[C@H]1C[C@@H]2CNS(=O)(=O)c1ccc(Cl)cc1 | 5µM*
Cn1ccnc1-c1nccn1CC(CO)Cc1ccsc1 (configuration not stated) | -5%
O=C(c1ccc(Br)o1)N1CC2CC(C1)[C@H]1CCCC(=O)N1C2 (some centres not stated) | 10%
CC(C)c1noc(-c2cn(C3CCN(C(=O)c4ccc5c(c4)OCO5)C3)nn2)n1 (configuration not stated) | i
COc1ccc(C(=O)NC[C@H]2C[C@@H]3CCN2C[C@@H]3c2cc(-c3ccc(N(C)C)cc3)nc(C)n2)cc1 | i
Cc1ccc(CNC(=O)c2ccc(NC(=O)c3cc4c(=O)[nH]c(C)cn4n3)cc2)cc1 | 4µM*
COc1ccc(CN2C(=O)CO[C@H](c3ccc(NS(=O)(=O)c4ccc(F)cc4)cc3)[C@H]2CO)cc1 | -29%
COc1ccc(OCc2nnc(C(=O)N3CCC[C@@H]3c3nc4ccccc4[nH]3)n2-c2ccccc2)cc1 | i
O=C(c1cc(F)ccc1F)N1CCCC(n2cc(-c3nc(-c4ccccc4)no3)nn2)C1 (configuration not stated) | 46%
CCCCNC(=O)CN1C(=O)CSc2ccc(S(=O)(=O)N3CCC(C)CC3)cc21 | 0%
CN1C[C@H](NCc2cccnc2)CCC[C@@H](C(=O)NC2CC2)CC1=O | 4%[44.1 µM]
O=c1cc(N2CCOCC2)oc2c(-c3ccccc3)nccc12 | -18%[44.1 µM]
COc1ccc2[nH]c3c(c2c1)CCNC31CCN(C(=O)c2ccncc2)CC1 | i
SMILES | Pf Dd2 inh
C=C[C@H]1CN2CC[C@H]1C[C@@H]2CNCc1ccc(SC)cc1 | 7.1µM*
Cc1ncncc1C(=O)N1CC[C@@](O)(C2CCOCC2)[C@H](C)C1 | -3%
O=C(NC1CCCCC1)[C@@H]1C[C@@H](O)CN1C1CCN(C(=O)c2ccc(Cn3ccnc3)o2)CC1 | i
COc1ccc(-c2n[nH]c3c2CC(=O)N(Cc2ccccc2F)C3)cc1F | -20%[44.1 µM]
COc1ccc(Cl)cc1NC(=O)c1cc(S(=O)(=O)N2CCC(C)CC2)cn1C | 28%
COc1ccc(CNC(=O)C[C@@H]2O[C@H](CNC(=O)NC(C)C)[C@@H](O)[C@H]2O)cc1 | -9%[44.1 µM]
FC(F)Oc1ccccc1CN1CCCC(Nc2ccccc2)C1 (configuration not stated) | i
Cc1oc2c(c1C(=O)N1CCCC1)CN(Cc1cccc(F)c1)CC2 | -21%
C=CCNC(=O)CCc1c(C)nn(-c2ccc(F)cc2)c1Oc1ccccc1 | 7.9µM*
CN1CCC(C(=O)N2Cc3ccccc3CC3(CCN(Cc4cccnc4)C3)C2)CC1 (configuration not stated) | -24%
CC(C)CCNC(=O)NC1CCN(C(=O)N2CC3CC(C2)[C@H]2CCCC(=O)N2C3)CC1 (some centres not stated) | -21%
C#C[C@H]1CN2CC[C@H]1C[C@@H]2CNS(=O)(=O)c1cccs1 | 8.9µM*
CC1(C)[C@H](Cc2cc(CN3CCCCC3)on2)C[C@@H]1NCc1ccccn1 | -6%[44.1 µM]
CC[C@@]1(O)CCN(C(=O)c2ccccc2OC(F)(F)C(F)F)C[C@H]1O | 9%
Cc1cc(Cl)ccc1-c1ccccc1C=O | -26%[44.1 µM]
Cc1c(C(=O)OC(C)C)sc(NC(=O)C2c3ccccc3Oc3ccccc32)c1C(=O)OC(C)C | 2.2µM*
O=C(NC1C[C@H]2CC[C@@H](C1)N2S(=O)(=O)c1ccc(Cl)s1)c1ccncc1 (some centres not stated) | 1%
N#Cc1cc2c(nc1SCC(=O)Nc1ccc(Cl)c(C(F)(F)F)c1)C1CCN2CC1 | 5µM*
CC1=C[C@@H](CNC(=O)C(C)(C)C)[C@H](C(C)C)C[C@H]1Cc1nnc(-c2ccncc2)o1 | -10%[44.1 µM]
O=C(Nc1cccc(C(F)(F)F)c1)O[C@@H]1CO[C@H]2[C@@H]1OC[C@@H]2NS(=O)(=O)c1cccc2cccnc12 | -22%
O=C1CS(=O)C2(CCNCC2)N1Cc1cccc(F)c1 (configuration not stated) | -20%
CCN(Cc1ccccc1)C(=O)c1c(C)oc2ccn(Cc3ccccc3F)c(=O)c12 | i
CCOC(=O)C[C@@H]1C[C@@H](C(C)C)[C@H](CNC(=O)c2ccncc2)C=C1C | i
CCC(CC)N1CCCC(c2nc(-c3cccnc3)no2)CCNC(=O)CC1 (configuration not stated) | 18%
O=C(CCNC(=O)c1cnccn1)NC1CCCc2c1[nH]c1ccc(F)cc21 (configuration not stated) | -9%
SMILES | Pf Dd2 inh
Cc1ccc(Cn2c(C3CCN(C(=O)c4cc(C)cc(C)c4)CC3)n[nH]c2=O)cc1 | 8.9µM*
CCN(CC)Cc1cnc2c(C(=O)N3CCCN4CCC[C@H]4C3)cnn2c1 | -23%
COc1ccc(NC(=O)COc2ccc(-c3nnc4n3CCCC4)cc2)cc1OC | 8.9µM*
Cc1csc(Nc2ccc3ncn(Cc4ccccc4)c(=O)c3n2)n1 | 11µM*
O=C(O)c1ccccc1CN1CC(COc2ccccc2)C2(C1)CN(c1ccccc1)C2 (configuration not stated) | i
Cc1c(F)cccc1NC(=O)N1CCCC(c2noc(COc3ccccc3)n2)C1 (configuration not stated) | -86%
CCN(C(=O)Cn1c(SCC(=O)NCc2ccccc2)nc2ccccc21)c1cccc(C)c1 | -23%
COc1ccc(Cl)cc1NC(=O)c1nnn(Cc2cccc(C(F)(F)F)c2)c1N | -1%
O=C(N[C@@H]1CCN(C(=O)c2n[nH]c3ccccc23)C[C@H]1O)c1cccnc1 | -11%
O=C(NCc1ccccc1)c1ccc(-c2cccc3c2CCNC3)o1 | 11µM*
O=C(Nc1ccc2ncnc(N3CCCCC3)c2c1)c1cc(F)ccc1F | i
CCOC(=O)N1CCC(NC(=O)c2cnn(-c3cccc(Cl)c3C)c2C2CCN(C(=O)OC(C)(C)C)CC2)CC1 | i
COc1ccc(-c2cc([C@H]3CN4CC[C@H]3C[C@@H]4CNS(=O)(=O)c3ccc(Cl)cc3)n(C)n2)cc1OC | 0.63µM*
NC(=O)c1cccc(CN2CCCC23Cc2ccccc2NC3=O)c1 (configuration not stated) | -6%
CN(Cc1cccc(O)c1)C(=O)[C@H]1C[C@@H](C(=O)O)N(C)[C@H]1c1ccccc1F | -2%
O=C(c1ccc(=O)[nH]c1)N1CCCC(CCc2cccc(C(F)(F)F)c2)C1 (configuration not stated) | -14%
